Like-named read-outs stand apart in the source and are kept apart here.
What was measured:
ZAK = conditions: concentration: 1 μM, replicates: in singlicate; n = 1
ZAP70 = conditions: concentration: 1 μM, replicates: in singlicate; n = 1
p38-alpha = system: T1, p38-alpha; conditions: n = 1
T1 construct: gene MAPK14

p38-beta = system: T2, p38-beta; conditions: concentration: 1 μM, replicates: in singlicate; n = 1
T2 construct: gene MAPK11

p38-delta = conditions: concentration: 1 μM, replicates: in singlicate; n = 1
p38-gamma = system: T3, p38-gamma; conditions: concentration: 1 μM, replicates: in singlicate; n = 1
T3 construct: gene MAPK12

[1] = concentration: 1 μM, replicates: in singlicate
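Note: KINOMEscan kinase panel screen.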

Row | Structure (SMILES) | %Inh (ZAK) | %Inh (ZAP70) | %Inh (p38-alpha; [1]) | %Inh (p38-beta) | %Inh (p38-delta) | %Inh (p38-gamma) | %Inh (p38-alpha; 1 µM)
1 | Cc1cccc(Nc2nc(NCCN)ncc2C(N)=O)c1 [GSK1292139] | 0% | 74% | 45% | 0% | 24% | 0% | 
2 | N#CC1(c2cccc(C(=O)Nc3cccc(Oc4ccc5nc(NC(=O)C6CC6)sc5n4)c3)c2)CC1 | 90% | 0% | 40% | 36% | 0% | 26% | 
3 | NCCC(NC(=O)c1cc(Br)c(-c2ccnc3[nH]ccc23)s1)c1ccccc1.O=C(O)C(F)(F)F.O=C(O)C(F)(F)F (stereo not drawn) [GSK1307810] | 10% | 0% | 8% | 0% | 21% | 0% | 
4 | O=C(Nc1c(F)cccc1F)c1cc(C(=O)c2ccccc2F)c[nH]1 [GSK1326180] | 0% | 0% |  | 15% | 0% | 7% | 47%
5 | CS(=O)(=O)c1cccc(CNc2nc(Nc3ccc4c(c3)CCC(=O)N4)ncc2C(F)(F)F)c1 | 0% | 43% | 3% | 0% | 8% | 4% | 
6 | CNc1nccc(-c2ccc3c(N)n[nH]c3c2)n1 [GSK2206003] | 22% | 0% | 6% | 0% | 22% | 25% | 
7 | CN(C)CCOc1ccc(-c2cc(-c3ccc(Cl)c(O)c3)c(-c3ccncc3)[nH]2)cc1.Cl.Cl [SB-684387] | 20% | 20% | 54% | 70% | 19% | 23% | 
8 | Cn1cc(-c2ccc3c(c2)CCN3C(=O)Cc2cc(F)cc(C(F)(F)F)c2)c2c(N)ncnc21 [GSK2635225] | 11% | 0% | 0% | 0% | 46% | 0% | 
9 | COc1cccc(CC(=O)N2CCc3cc(-c4cn(C)c5ncnc(N)c45)ccc32)c1 [GSK2608899] | 0% | 0% | 0% | 0% | 48% | 0% | 
10 | Fc1cc(Cl)ccc1Nc1ccnc2cc(-c3ccc(CN4CCOCC4)o3)ccc12 [GW560109] | 50% | 3% | 28% | 0% | 25% | 0% | 
11 | COc1cc(Nc2ccnc3cc(-c4ccncc4)ccc23)cc(OC)c1OC.Cl [GW494610] | 49% | 8% | 52% | 66% | 2% | 0% | 
12 | O=C(Nc1n[nH]c2nc(-c3cccc(O)c3)ccc12)C1CC1 [SB-711805] | 25% | 23% | 7% | 18% | 0% | 12% | 
13 | Cc1nn2c(=O)cc(N3CCO[C@H](C)C3)nc2n1Cc1cccc(Cl)c1Cl [GSK2373693] | 15% | 0% | 66% | 0% | 15% | 0% | 
14 | Cc1cc(-c2ccnc(Nc3cccc(C#N)c3)n2)cc(C)c1O [GSK1440913] | 16% | 2% | 0% | 0% | 99.7% | 91.6% | 
15 | Nc1ncc(-c2cn[nH]c2)c2scc(-c3ccc4c(c3)CCN4C(=O)Cc3ccccc3)c12 [GSK2593067] | 50% | 4% | 0% | 0% | 15% | 0% | 
16 | Cl.O=C(Nc1ccc(Oc2ccc3[nH]c(NC(=O)c4ccco4)nc3c2)cc1)Nc1cc(C(F)(F)F)ccc1F [GW683134] | 99.2% | 0% | 65% | 74% | 39% | 0% | 
17 | CCn1cnc2c(NCc3ccccc3)ncnc21 [SKF-96418] | 0% | 30% | 0% | 0% | 0% | 0% | 
18 | CCNC(=O)/C=C/c1n[nH]c2cc(Sc3ccccc3C(=O)NC)ccc12 | 48% | 0% | 13% | 11% | 18% | 16% | 
19 | COc1cccc(NC(=O)NCCNc2ccnc(Nc3ccc(F)cc3)n2)c1 [GSK1379879] | 34% | 17% | 0% | 0% | 59% | 0% | 

Row | Structure (SMILES) | %Inh (ZAK) | %Inh (ZAP70) | %Inh (p38-alpha; [1]) | %Inh (p38-beta) | %Inh (p38-delta) | %Inh (p38-gamma) | %Inh (p38-alpha; 1 µM)
20 | Nc1cccc(-c2ccc3c(N)n[nH]c3c2)c1 [GSK2193613] | 11% | 0% | 6% | 0% | 17% | 45% | 
21 | Cc1ccc(-c2ccc3occ(-c4ccc(S(C)=O)cc4)c3c2)nn1 (stereo not drawn) | 0% | 13% | 0% | 10% | 0% | 0% | 
22 | Cc1ccc(O)cc1Nc1ccnc2cc(-c3ccc(CN4CCCCC4)o3)ccc12 [GW557777] | 75% | 0% | 15% | 6% | 0% | 18% | 
23 | CN(c1ccc2c(c1)nc(NCc1ccccc1)n2C)c1ccnc(Nc2ccc(CS(C)(=O)=O)cc2)n1.Cl [GW811603] | 4% | 27% | 2% | 0% | 27% | 0% | 
24 | COc1cccc(-c2nc(-c3ccccc3)[nH]c2-c2ccncc2)c1 [SB-610250] | 5% | 0% | 98.2% | 32% | 44% | 0% | 
25 | COC(=O)Nc1nc2cc(Oc3ccc(NC(=O)Nc4cccc(SC)c4)cc3)ccc2[nH]1.Cl [GW697999] | 96.3% | 0% | 54% | 0% | 28% | 4% | 
26 | O=C(Nc1n[nH]c2nc(-c3ccccc3O)ccc12)C1CC1 [SB-711880] | 0% | 0% | 0% | 0% | 0% | 39% | 
27 | Cn1cc(-c2cnc(N)c3c(-c4ccc5c(c4)CCN5C(=O)Cc4ccccc4)csc23)cn1 [GSK2593074] | 59% | 0% | 8% | 1% | 0% | 14% | 
28 | CN(c1ccc(NC(=O)Nc2cccc(Cl)c2)cc1)c1ccnc(N)n1.Cl [GW830707] | 0% | 0% | 0% | 6% | 0% | 0% | 
29 | Cl.N#CCc1ccc(Nc2nccc(Nc3ccc(Oc4ccccc4)cc3)n2)cc1 [GW639905] | 45% | 0% | 0% | 0% | 5% | 0% | 
30 | CC(C)NCC(Cc1ccccc1)NC(=O)c1cc(Br)c(-c2ccnc3[nH]ccc23)s1.Cl.Cl (stereo not drawn) [GSK1383281] | 73% | 0% | 0% | 0% | 16% | 0% | 
31 | c1ccc(Oc2ccc(Nc3ccnc4cc(-c5ccc(CN6CCCCC6)o5)ccc34)cc2)nc1 [GW567143] | 66% | 0% | 0% | 0% | 0% | 0% | 
32 | Cc1ccc(Nc2ccnc(Nc3ccc(C)c(F)c3)n2)cc1O.Cl [GW582868] | 2% | 0% | 0% | 0% | 30% | 0% | 
33 | Fc1cc(Cl)ccc1Nc1ccnc2cc(-c3ccc(CN4CCSCC4)o3)ccc12 [GW560106] | 52% | 0% | 35% | 0% | 36% | 0% | 
34 | CC(=O)Nc1cn2nc(Oc3cccc(NC(=O)c4cccc(C(F)(F)F)c4)c3)ccc2n1 | 98.6% | 0% | 32% | 28% | 0% | 34% | 
35 | O=C(O)C(F)(F)F.O=c1[nH]ccc2nc(N[C@@H]3CCNC3)nc(Nc3ccc4c(c3)S(=O)(=O)CC4)c12 [GSK2181306] | 0% | 1% | 0% | 0% | 44% | 23% | 
36 | CC(C)(C)c1ccc(C(=O)Nc2cn3cc(-n4ccnc4)ccc3n2)cc1 | 7% | 0% | 11% | 9% | 21% | 0% | 
37 | N#Cc1cnc2cc(-c3cnc(CNCCN4CCOCC4)s3)ccc2c1Nc1ccc(Oc2ccccc2)cc1 [GW664114] | 95.6% | 59% | 0% | 0% | 37% | 0% | 
